Experimental data: PubChem BioAssay AID1159580 (chemical genetic matrix, 2015)
The campaign covered roughly 5,500 compounds. About 2,000 (36%) were called active. Not shown: some 18% with an inconclusive outcome. Rule as the data show it: active = normalized growth mostly below about 0.91 (no sharp cut-off); inconclusive = no clear call, values can overlap the other calls; inactive = mostly above about 0.92. This is one part of the list.

Experiment: chemical genetic growth profiling, strain panel (AID 1159580);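 also: tested at 20 µM; growth read once vehicle control cultures reached saturation at 30 °C; 1 = growth at the plate median or of vehicle wells; lower values mean less growth of the strain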
Conditions: S. cerevisiae deletion strains, growth OD

Measured: normalized growth

CCOC(=O)c1c(C)cc(O)c(C)c1O
inactive: locus YBR021W, strain FUR4, hits give low values 0.975 | locus YBR229C, strain ROT2, hits give low values 0.976 | locus YCL029C, strain bik1, hits give low values 0.955 | locus YDL035C, strain GPR1, hits give low values 1.01 | locus YDL074C, strain BRE1, hits give low values 0.981 | locus YDL101C, strain DUN1, hits give low values 0.986 | locus YDL134C, strain PPH21, hits give low values 0.979 | locus YDL185W, strain tfp1, hits give low values 0.969 | locus YDL192W, strain arf1, hits give low values 0.931 | locus YDR150W, strain NUM1, hits give low values 0.98 | locus YDR162C, strain NBP2, hits give low values 0.966 | locus YDR502C, strain sam2, hits give low values 0.929 | locus YEL061C, strain CIN8, hits give low values 0.975 | locus YER110C, hits give low values 0.938 | locus YER155C, strain BEM2, hits give low values 0.941 | locus YER167W, strain BCK2, hits give low values 0.961 | locus YGL078C, strain dbp3, hits give low values 0.968 | locus YGL248W, strain PDE1, hits give low values 0.992 | locus YGR135W, strain pre9, hits give low values 0.931 | locus YGR252W, strain gcn5, hits give low values 1.07 | locus YHR030C, strain SLT2, hits give low values 0.978 | locus YHR079C, strain IRE1 (second series), hits give low values 0.945 | locus YHR094C, strain hxt1, hits give low values 0.932 | locus YHR129C, strain ARP1, hits give low values 0.988 | locus YHR200W, strain rpn10, hits give low values 0.933 | locus YIL066C, strain RNR3, hits give low values 0.999 | locus YIL073C, strain SPO22, hits give low values 1.02 | locus YIR030C, strain dcg1, hits give low values 0.952 | locus YJL095W, strain BCK1, hits give low values 0.936 | locus YJL134W, strain LCB3, hits give low values 0.965 | locus YJL168C, strain set2, hits give low values 0.945 | locus YJL187C, strain SWE1 (second series), hits give low values 0.996 | locus YJR043C, strain POL32, hits give low values 0.949 | locus YKL009W, strain mrt4, hits give low values 1.01 | locus YKL068W, hits give low values 0.945 | locus YKL085W, strain MDH1 (second series), hits give low values 0.943 | locus YKL085W, strain MDH1, hits give low values 0.943 | locus YLR039C, strain RIC1, hits give low values 1.04 | locus YLR058C, strain SHM2, hits give low values 0.97 | locus YLR102C, strain apc9, hits give low values 0.946 | locus YLR268W, strain sec22, hits give low values 0.918 | locus YLR330W, strain CHS5, hits give low values 0.976 | locus YML016C, strain PPZ1, hits give low values 0.956 | locus YML032C, strain rad52, hits give low values 0.917 | locus YML124C, strain tub3, hits give low values 0.935 | locus YMR078C, strain ctf18, hits give low values 0.924 | locus YMR223W, strain ubp8, hits give low values 0.952 | locus YMR263W, strain SAP30, hits give low values 0.97 | locus YMR307W, strain GAS1, hits give low values 0.923 | locus YNL067W, strain RPL9B, hits give low values 0.978 | locus YNL233W, strain BNI4, hits give low values 0.956 | locus YNL250W, strain rad50, hits give low values 0.963 | locus YNL271C, strain bni1, hits give low values 0.941 | locus YNL298W, strain CLA4, hits give low values 0.964 | locus YNL322C, strain KRE1, hits give low values 0.968 | locus YNR052C, strain pop2, hits give low values 0.993 | locus YOL006C, strain TOP1, hits give low values 0.887 | locus YOL012C, strain htz1 0.713 | locus YOR061W, strain CKA2, hits give low values 0.98 | locus YOR069W, strain VPS5, hits give low values 0.975 | locus YOR136W, strain idh2, hits give low values 0.957 | locus YOR144C, strain elg1, hits give low values 0.939 | locus YOR184W, strain ser1, hits give low values 0.89 | locus YOR316C, strain cot1, hits give low values 0.959 | locus YPL055C, strain LGE1, hits give low values 0.954 | locus YPR141C, strain kar3, hits give low values 0.924 | locus YPR163C, strain tif3, hits give low values 0.918 | locus YPR167C, strain met16, hits give low values 0.945 | strain wtn01, hits give low values 0.909
active: locus YDR101C, strain arx1, hits give low values 0.901 | locus YDR318W, strain mcm21, hits give low values 0.901 | locus YDR388W, hits give low values 0.916 | locus YGL086W, strain mad1, hits give low values 0.916 | locus YIL125W, strain kgd1, hits give low values 0.922 | locus YKR001C, strain vps1, hits give low values 0.887 | locus YLR371W, strain rom2, hits give low values 0.717 | locus YLR418C, strain cdc73, hits give low values 0.806 | locus YNL307C, strain MCK1, hits give low values 0.875 | locus YOL147C, strain pex11, hits give low values 0.914 | locus YPR119W, strain clb2, hits give low values 0.928
